Screens deposited in PubChem by National Center for Advancing Translational Sciences (NCATS).
12-hLO inh = blocks human 12-lipoxygenase activity | purified 12-hLO, xylenol orange hydroperoxide absorbance | Potency, µM (highest dose often 57.1 µM), usual class: inhibitors | actives 0.12% (n = 150,000) | P18054 | AID 1452; note: nearly all actives have a fitted effect of over 55% in size
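Purified human 12hLO (150 nM final) was preincubated with compounds for 15 min at room temperature in 25 mM Hepes pH 7.0, 0.01% Triton X-100, then reacted with 40 uM arachidonic acid for 30 min. Hydroperoxide was detected with ferrous iron/xylenol orange.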
HPGD block = inhibitors of human 15-hydroxyprostaglandin dehydrogenase (HPGD); P15428; purified HPGD, NADH fluorescence kinetic, PGE2 substrate; Potency, µM, actives largely listed as inhibitors; actives 4.3% (n = 150,000); AID 894; active = well fitted inhibition curve with a large enough effect, not every such curve was filed as active; inconclusive = small, poorly fitted or top-dose-only effect, or another doubt; inactive = no such curve, though single readings can be large or run the other way
Target sequence (P15428 whole entry, looked up): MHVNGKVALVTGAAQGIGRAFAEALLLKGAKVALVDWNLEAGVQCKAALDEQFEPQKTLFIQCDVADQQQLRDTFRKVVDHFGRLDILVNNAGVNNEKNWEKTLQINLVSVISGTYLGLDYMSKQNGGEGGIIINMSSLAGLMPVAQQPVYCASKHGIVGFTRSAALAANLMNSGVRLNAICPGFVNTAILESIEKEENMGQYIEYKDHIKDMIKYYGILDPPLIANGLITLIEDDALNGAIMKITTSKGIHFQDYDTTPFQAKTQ
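NADH formation kinetics: reaction with 30 uM PGE2 and 1 mM NAD+ (final), 20 nM enzyme, Tris-HCl pH 8 with Tween 20, after 15 min compound preincubation at room temperature. Fluorescence change, last versus first of five reads.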
PNC assembly inh = perinucleolar compartment assembly inhibition; PC3M PTB-GFP, PNC prevalence imaging, 16 h; active compounds read low; activity change (PNC), negative = inhibition, % at 10 µM; actives 3.1% (n = 140,000); AID 2417;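 active = readout at or below -70, meaning at least 70% loss of cells showing the perinucleolar compartment, a nuclear body marking cancer cells; inconclusive = readout between -30 and a set limit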
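Compounds are pinned in duplicate onto adhered PC3M cells stably expressing GFP-tagged PTB and incubated 16 h at 37 C. Cells are then fixed, nuclei stained with Hoechst, and PNC-positive cells counted.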
ALDH1A1 inh = blocks purified human ALDH1A1 activity. Purified ALDH1A1, NADH fluorescence, propionaldehyde substrate. actives 7.3% (n = 220,000). Potency, µM (doses to about 75.3 µM), hits mostly inhibitors; active = well fitted inhibition curve with a large enough effect, not every such curve was filed as active; inconclusive = small, poorly fitted or top-dose-only effect, or another doubt; inactive = no such curve, though single readings can be large or run the other way
GLA inh pH 4.5 = alpha-galactosidase A (human) inhibition, pH 4.5; P06280; purified enzyme, 4-MU-alpha-Gal fluorescence, pH 4.5; activity change, negative = inhibition, % at 105 µM; 230,000 tested, under 10 active; AID 1467
GLA spleen mod = alpha-galactosidase A (human) modulation | P06280 | human spleen homogenate, 4MU-alpha-Gal fluorescence, 40 min | Potency, µM (highest dose often 80 µM), hits mostly inhibitors | actives 0.008% (n = 240,000) | AID 2107
Target sequence (P06280 32-429 limits assumed): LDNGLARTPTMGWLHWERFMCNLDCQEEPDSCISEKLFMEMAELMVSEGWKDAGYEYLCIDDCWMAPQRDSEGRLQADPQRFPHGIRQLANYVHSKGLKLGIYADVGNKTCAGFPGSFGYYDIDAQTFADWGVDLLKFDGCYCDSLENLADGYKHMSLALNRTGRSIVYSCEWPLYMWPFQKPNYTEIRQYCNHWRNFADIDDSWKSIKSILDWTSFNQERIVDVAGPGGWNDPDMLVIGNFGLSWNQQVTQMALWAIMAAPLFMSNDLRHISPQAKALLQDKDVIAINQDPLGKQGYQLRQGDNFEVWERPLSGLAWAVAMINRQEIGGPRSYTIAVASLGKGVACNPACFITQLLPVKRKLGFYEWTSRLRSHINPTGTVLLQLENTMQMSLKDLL
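Human spleen homogenate (1 ug) as enzyme source, 4-methylumbelliferyl-alpha-D-galactopyranoside 1 mM final, citrate/phosphate pH 5.0 with 0.01% Tween-20. Compounds 40 min at 37C, NaOH/glycine stop; fluorescence Ex 365/Em 440, Hill-fit AC50.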
Hits are given with their value; i = inactive; ? = inconclusive; nt = not tested or not shown; ! = repeats disagree; [ ] = another dose, or the depositor's remark. Rows were chosen to be rich in hits. Some 10% of all compounds tested hit in one or more screens of this group. Unless noted, calls come from the whole dose curve; as a rule, active = well fitted curve in the direction sought with a large enough effect; inconclusive = small, poorly fitted or top-dose-only effect, or another doubt; inactive = no such curve, though single readings can be large; an effect the other way counts as inactive or inconclusive.

SMILES	12-hLO inh	HPGD block	PNC assembly inh	ALDH1A1 inh	GLA inh pH 4.5	GLA spleen mod
CC(Cn1cnc2ccccc21)C(=O)O (stereo not drawn)	i	i	-100	i	i	i
CCOC(=O)c1cccc(NC(=O)C2CCCO2)c1 (stereo not drawn)	i	i	?	i	i	i
Oc1ccc(/C=N/Nc2cccc3cccnc23)c(O)c1	i	16µM	i	?	i	i
Cc1cc(Nc2ccc(C)c(C)c2)n2nc(C)nc2n1	i	i	i	?	i	i
CCOC(=O)N1CCN(C(=O)CN(C2CCCCC2)S(=O)(=O)c2ccc(C)cc2)CC1	i	i	?	7.1µM	i	i
S=C(Nc1cccc(Cl)c1)Nc1ccccc1Oc1ccccc1	?	i	i	?	i	i
CCCc1cc(=O)[nH]c(SCc2cc(=O)oc3cc(C)c(C(C)C)cc23)n1	i	15.8µM	i	?	i	i
C=CCn1c(SCc2ccccc2C#N)nnc1-c1cc(Br)ccc1O	i	14µM	?	i	i	i
O=c1oc2ccccc2c(O)c1CN1CCCCC1	i	i	i	14.1µM	i	i
COc1cc(/C=C2/NC(=O)N(CC(=O)Nc3ccc(C)cc3)C2=O)ccc1Oc1ccc([N+](=O)[O-])cn1	nt	nt	nt	i	i	i
COc1ccccc1CNC(=O)c1ccc(OC(C)C)cc1	nt	nt	nt	i	i	i
Cc1ccc(Sc2cncc3sc(C(N)=O)cc23)cc1	nt	nt	nt	nt	nt	i
O=C(O)c1ccc(N[C@H](c2ccccc2)c2ccc3cccnc3c2O)cc1	i[11.4 µM]	?	nt	4µM	nt	nt
COC(=O)Nc1nc(-c2ccccc2)c(C(=O)c2ccc(Cl)cc2)s1	i	i	-102.1	i	i	i
NC(=O)c1cnn(Cc2ccc(Cl)cc2)c1N	i	i	i	i	i	i
CCC(C)NC(=O)COC(=O)c1csc2c1CCCC2 (stereo not drawn)	i	25.1µM	i	i	i	i
O=C(CN1C(=O)CCC1=O)Nc1cccc2c1C(=O)NC2=O	nt	nt	nt	?	i	i
Cc1cccc(N2C(=O)C(O)=C(C(=O)c3cccs3)C2c2ccc(Cl)cc2)n1 (stereo not drawn)	nt	nt	nt	nt	i	i
O=c1ccccn1CCOc1ccccc1Cl	i	i	i	i	i	i
O=C(NCC1CCCO1)C(c1cccs1)N(Cc1cccs1)C(=O)Cn1nnc(-c2cccs2)n1 (stereo not drawn)	i	i	i	8.91µM	?	i
O=C(NCc1ccco1)c1cnccn1	i	i	?	28µM	i	i
O=C(CCCN1C(=O)c2ccccc2C1=O)Nc1ccccn1	i	i	?	i	i	i
Cc1nn(-c2ccccc2)c(Cl)c1CN(C(=O)CCl)c1cccc2ccccc12	i	i	i	28µM	i	i
O=C(O)CCc1ccc(-c2cccs2)n1-c1ccc(C(=O)O)cc1	i	i	i	12.6µM	i	i
CC(=O)N1CCN(c2ccc(NCc3ccc(C)s3)cc2)CC1	11µM	i	?	25µM	i	i
SMILES	12-hLO inh	HPGD block	PNC assembly inh	ALDH1A1 inh	GLA inh pH 4.5	GLA spleen mod
COc1ccc(NCc2cc3cc(OC)ccc3[nH]c2=O)cc1	i	i	i	8.9µM	i	i
Cc1ccc(C)c2[nH]c(=O)c(CN(Cc3cccs3)C(=S)NCc3ccco3)cc12	i	i	i	25µM	i	i
COc1ccc(C2C(C(=O)N3CCCC3)c3cc(OC)c(OC)cc3C(=O)N2C)cc1 (stereo not drawn)	i	i	i	i	i	i
COc1ccc(S(=O)(=O)/N=C2/NC(=O)/C(=C\c3cc(OC)c(OC)cc3[N+](=O)[O-])S2)cc1	i	5µM	i	?	i	i
COc1ccc(N=C2NC(=O)/C(=C/C=C/c3ccccc3)S2)cc1	nt	nt	nt	nt	i	i
CCOC(=O)c1cc(C)sc1/N=C/C1C(=O)CC(C)(C)CC1=O	i	i	?	13µM	i	i
Cn1cc(C(=O)NC2C3CC4CC(C3)CC2C4)cn1 (stereo not drawn)	i	i	i	i	i	i
CCn1c(CNc2ccc(Cl)cc2)nnc1SCC(=O)OC1CCCCC1	i	i	i	?	i	i
O=S(=O)(NC1CCCCC1)c1ccc(-c2csnn2)s1	i	14µM	i	i	i	i
CC(C)CO/N=C1/[C@H]2O[C@@H]2[C@@H](O)[C@H]2[C@H]1CCn1c(=O)n(-c3ccccc3)c(=O)n12	nt	nt	nt	i[13.5 µM]	nt	i[17.5 µM]
Cc1ccc(S(=O)(=O)NCC2CCC(C(=O)NCc3ccccn3)CC2)cc1 (stereo not drawn)	nt	nt	nt	7.9µM	i[21.1 µM]	i
Cc1ccc(CNS(=O)(=O)c2ccc3c(c2)OCCO3)cc1	i	i	-101	i	i	i
COc1ccc(/C=C2\SC(=O)N(CCC(=O)Nc3ccccc3)C2=O)cc1OC	i	i	i	i	i	i
Cn1c(SCC(=O)c2ccc3c(c2)OCCO3)nnc1C1CC1	i	i	?	20µM	i	i
CC(=O)Nc1cc(C)c(S(C)(=O)=O)c(C)c1	i	i	i	i	i	i
C=CCNC(=S)NNc1nc2c(c(=O)[nH]1)C1(CCCCC1)Cc1ccccc1-2	?	?	i	13µM	i	i
COC(=O)C1CCN(C(=O)COc2cc3sc(C)nc3c3sccc23)CC1	i	i	i	11µM	i	i
O=C(O)CCCN1C(=O)c2ccc(Oc3cccc([N+](=O)[O-])c3)cc2C1=O	nt	nt	nt	i	i	i
COC(=O)CC[C@@H](C)C1CC[C@H]2[C@H]3CC[C@H]4C[C@@H]5CCC4(C)[C@@]3(O5)[C@@H](Br)[C@@H](Br)[C@@]12C (stereo partly drawn)	nt	i	nt	i[13.5 µM]	nt	nt
Cn1nnc2cc(C(=O)N3CCC(c4ccccc4)C3)ccc21 (stereo not drawn)	i	i	?	i	i	i
CCOC(=O)N/N=C1/C[C@@H](O)[C@@H](O)[C@@H]2[C@@H]3C(=O)N(C4CCCCC4)C(=O)[C@H]3CC[C@@H]12	nt	nt	nt	i[13.5 µM]	nt	i[17.5 µM]
CCN=C(Nc1ccc2c(c1)OCO2)SC1CC(=O)N(c2ccc(OC)cc2)C1=O (stereo not drawn)	i	i	i	?	i	i
COc1cccc([C@@H]2Oc3ccc(OC)cc3C(=O)[C@H]2OC(=O)NCc2ccco2)c1	nt	i	nt	i	i	i
COc1cccc(-c2nccc(NCc3ccccc3)n2)c1	nt	nt	nt	?	nt	i
C[C@H](N)C(=O)N[C@@H](Cc1ccc(F)cc1)C(=O)N[C@@H](CCCN=C(N)N)C(=O)N[C@@H](CC1CCCCC1)C(=O)N[C@@H](CCCCN=C(N)N)C(=O)N[C@@H](Cc1ccc(O)cc1)C(N)=O	nt	nt	nt	nt	nt	i
SMILES	12-hLO inh	HPGD block	PNC assembly inh	ALDH1A1 inh	GLA inh pH 4.5	GLA spleen mod
Cc1ccc(C)n1-c1sc2c(c1C#N)CCC(C)C2 (stereo not drawn)	?	i	i	25.1µM	i	i
Cc1noc(C)c1S(=O)(=O)N1CCN(C(c2ccccc2)c2ccc(Cl)cc2)CC1 (stereo not drawn)	i	i	-89.9	?	i	i
CN(C)Cc1ccccc1-c1nc(N(C)Cc2ccco2)c2ccccc2n1	i	i	nt	i	i	i
O=c1cc(NC2CCCCC2)c2ccccc2o1	i	i	i	i	i	i
COc1ccc(C(=O)/C=C/c2ccc(N3CCCCC3)c([N+](=O)[O-])c2)c(OC)c1	i	i	i	20µM	i	i
COc1cc(NC(=S)NCCC(c2ccccc2)c2ccccc2)cc(OC)c1	22µM	i	i	?	i	i
Cc1ccc(C(=O)Nc2sc(C)c(C)c2C(=O)c2ccccc2)cc1	i	20µM	i	10µM	i	i
